Screening results (PubChem BioAssay)
HCV inh: inhibitors of hepatitis C virus infection. Huh7.5.1 HCVcc-Cre infection, luciferase reporter, 44 h. Potency, µM (series often up to 41.8 µM), hits mostly inhibitors. 3.4% of 340,000 active. AID 651820; active = well fitted inhibition curve with a large enough effect; inconclusive = small, poorly fitted or top-dose-only effect, or another doubt; inactive = no such curve, though single readings can be large or run the other way
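A cell-based infection assay in which seeded cells (1,000 per well) receive test compound after 4 h, are inoculated with HCVcc-Cre at approximately 0.5 moi, and are incubated 44 h before luminescence detection.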
LASV entry inh: inhibitors of Lassa virus binding or cell entry. Lassa virus pseudotype entry inhibition, cell reporter. Potency, µM (series often up to 37.9 µM), hits mostly inhibitors. 1.2% of 300,000 active. AID 540256; calls by dose curve; tested in HEK293 cells; note: nearly all actives have a fitted effect of over 50% in size
Marburg entry inh: blocks Marburg virus binding to or entry into cells | AID 540276 | Potency, µM (series often up to 37.8 µM), actives largely listed as inhibitors | Marburg virus pseudotyped entry inhibition, cell reporter | 1.8% of 300,000 active; calls by dose curve; tested in HEK293 cells
FMDV antiviral: blocks foot and mouth disease virus; Potency, µM (titrated, usually from 57.9 µM), hits mostly inhibitors; FMDV antiviral cell-based qHTS; AID 1159524; 1.2% of 410,000 active; calls by dose curve; tested in HEK293T cells; note: read-out not given here; nearly all actives have a fitted effect of over 45% in size
VACV mCherry inh: vaccinia inhibition (mCherry reporter); Potency, µM (series often up to 36.5 µM), most hits filed as inhibitors; AID 720579; 0.63% of 310,000 active; Vaccinia virus mCherry reporter infection, fluorescence; calls by dose curve; tested in A549 cells; note: nearly all actives have a fitted effect of over 35% in size
Vaccinia Venus: inhibitors of vaccinia virus (Venus reporter); Vaccinia virus Venus reporter expression, fluorescence; Potency, µM (highest dose often 36.5 µM), actives largely listed as inhibitors; 0.46% of 330,000 active; AID 720580; calls by dose curve; tested in A549 cells; note: nearly all actives have a fitted effect of over 30% in size
Each line names hits and unclear results; the compound was inactive in the other large screens. The list is not random: actives were taken first. Their share in the collection is about 5.3%.

Cc1cccc(N2CCN(C(=O)C3CCN(c4ncnc5c4nc4n5CCCCC4)CC3)CC2C)c1 (configuration not stated)	HCV inh 5.6µM, LASV entry inh 10µM, Marburg entry inh inconclusive, FMDV antiviral 32µM, VACV mCherry inh inconclusive, Vaccinia Venus inconclusive
COc1cc(NC(=O)c2ccc(Cl)cc2)c(OC)cc1NC(=O)CN1CCOCC1	LASV entry inh inconclusive, Marburg entry inh inconclusive, FMDV antiviral inconclusive (no result: VACV mCherry inh)
CCC[C@H]1CN(Cc2cccnc2)C(=O)[C@H]1CC(=O)Nc1ccc(Br)cc1	none (no result: HCV inh, Marburg entry inh, FMDV antiviral, VACV mCherry inh, Vaccinia Venus)
COc1cccc(/C=N/N2C(=O)C3C4c5ccccc5C(c5ccccc54)C3C2=O)c1OC (configuration not stated)	none (no result: HCV inh, LASV entry inh, FMDV antiviral, VACV mCherry inh, Vaccinia Venus)
COc1cc2[nH]c(=S)nc(NCc3cccs3)c2cc1OC	HCV inh 25µM
Cc1cc([N+](=O)[O-])ccc1NC(=O)c1cccc(NC(=O)C(C)C)c1	HCV inh 11µM (no result: LASV entry inh, Marburg entry inh)
CC(C)C1C(c2ccccc2)N(C)C(c2ccccc2)CC1(O)c1ccccc1 (configuration not stated)	LASV entry inh inconclusive, Marburg entry inh 14.6µM, VACV mCherry inh inconclusive
COc1cc(NC(=O)Cn2c(=O)n(Cc3ccco3)c(=O)c3sc4ccccc4c32)cc(OC)c1	Marburg entry inh inconclusive (no result: HCV inh)
CC(=O)O[C@@H]1[C@H]2[C@@H](C[C@@H](C)[C@@H]3C=CC(=O)[C@@]13C)OC(=O)[C@@H]2C	Vaccinia Venus inconclusive (no result: LASV entry inh, Marburg entry inh)
CC1O[C@@H](OC2CC[C@@]3(C=O)C4CC[C@]5(C)C(C6=CC(=O)OC6)CC[C@@]5(O)C4CC[C@]3(O)C2)C(O)C(O)C1O (some centres not stated)	VACV mCherry inh 25µM, Vaccinia Venus 0.045µM (no result: HCV inh, LASV entry inh, Marburg entry inh)
COc1ccc(-n2c(=O)c3ccc(C(=O)NCc4ccc(C)cc4)cc3n(Cc3cccc(Cl)c3)c2=O)cc1	none (no result: HCV inh)
COc1ccc2sc(N(CCCN(C)C)C(=O)c3ccc(S(=O)(=O)N4CCCC4)cc3)nc2c1	HCV inh inconclusive
COc1ccc(-c2ccc(SCC(=O)Nc3cccc(C(C)=O)c3)nn2)cc1OC	HCV inh 8.9µM, LASV entry inh inconclusive, Marburg entry inh inconclusive, Vaccinia Venus inconclusive
CCN1CCN(c2ccc(S(=O)(=O)N3CCCCC3)cc2NC(=O)CC(NC(C)=O)c2ccccc2)CC1 (configuration not stated)	none
COCCn1c(=NC(=O)CCS(=O)(=O)c2ccccc2)sc2cc(C(=O)OC)ccc21	none (no result: LASV entry inh, Marburg entry inh, VACV mCherry inh, Vaccinia Venus)
COC(=O)c1ccccc1-c1ccc(C(c2c(C)[nH][nH]c2=O)c2c(C)[nH][nH]c2=O)o1	LASV entry inh inconclusive, FMDV antiviral 20µM
Cc1nc(N=C(N)N)nc2ccccc12	HCV inh 14µM, LASV entry inh inconclusive, Marburg entry inh inconclusive, FMDV antiviral inconclusive
Cc1ccc(CN2CCOc3ccc(CN4CCC(O)(c5cccnc5)CC4)cc3C2)cc1C	FMDV antiviral inconclusive, Vaccinia Venus inconclusive (no result: HCV inh, LASV entry inh, Marburg entry inh)
FC(F)(F)c1nc(N2CCCC2)ncc1-c1nnnn1-c1ccc(Cl)cc1	HCV inh 10µM, LASV entry inh inconclusive, Marburg entry inh inconclusive, FMDV antiviral inconclusive, VACV mCherry inh inconclusive, Vaccinia Venus inconclusive
COCCN(C)C(=O)c1cnn(-c2ncc3c(n2)-c2ccccc2CC3)c1C	none (no result: HCV inh, LASV entry inh, Marburg entry inh)
COc1ccc(NC(=O)c2ccc(NC(=O)N3CCSc4ncccc43)cc2)cc1	LASV entry inh inconclusive, FMDV antiviral inconclusive (no result: HCV inh, Marburg entry inh)
O=C(CNc1cccc2ccccc12)N/N=C/c1ccc[nH]1	HCV inh 1µM, LASV entry inh inconclusive, Marburg entry inh inconclusive, VACV mCherry inh inconclusive, Vaccinia Venus inconclusive
CC1SC(=S)N(c2ccc(N(C)C)cc2)C1=O (configuration not stated)	HCV inh inconclusive, VACV mCherry inh 11µM
Cc1cccc(C)c1Nc1oc(-c2ccccc2)nc1C(C)(C)C	none (no result: HCV inh, LASV entry inh, FMDV antiviral, VACV mCherry inh, Vaccinia Venus)
COC(=O)[C@]1(Cc2ccccc2)N[C@H](CN(C)S(=O)(=O)c2ccc(-c3ccccc3)cc2)[C@@H]2C(=O)N(C)C(=O)[C@@H]21	none (no result: LASV entry inh, Marburg entry inh)
O=C(CSc1ccccc1)N1CCCC(N2CCN(c3ccc(F)cc3)CC2)C1 (configuration not stated)	HCV inh 10µM, Marburg entry inh inconclusive
C=CC[C@@H](CC(=O)N[C@H](CO)Cc1ccccc1)C(=O)N[C@H](COC(=O)[C@@H](CC=C)CC(=O)OC(C)(C)C)Cc1c[nH]c2ccccc12	HCV inh inconclusive, FMDV antiviral inconclusive, VACV mCherry inh 22.4µM, Vaccinia Venus 12.6µM (no result: LASV entry inh, Marburg entry inh)
Cc1ccc(CCNC(=O)c2c(C)oc3ncn(CC(C)C)c(=O)c23)cc1	none (no result: HCV inh, Marburg entry inh)
CC1CCc2c(nc3sc4c(c3c2N)CCCC4)C1 (configuration not stated)	HCV inh 11µM, Marburg entry inh 11µM, Vaccinia Venus inconclusive
CCCOc1ccc(CNC(=O)C(C)n2nc(C)n3c(cc4occc43)c2=O)cc1 (configuration not stated)	none (no result: HCV inh, LASV entry inh)
N#Cc1ccc(CN2CCCC3(CCN(C(=O)c4cnccn4)CC3)C2)cc1	none (no result: HCV inh, LASV entry inh, Marburg entry inh, VACV mCherry inh, Vaccinia Venus)
CNC(=O)c1c(NC(=O)c2ccco2)sc2c1CCCC2	HCV inh 14µM
CCOc1cc(CNCCCN2CCOCC2)cc(Br)c1OCc1ccccc1Cl	HCV inh 3.5µM, LASV entry inh inconclusive, Marburg entry inh inconclusive, VACV mCherry inh inconclusive, Vaccinia Venus inconclusive
COc1ccc(C(=O)/C=C/c2ccc(N3CCCCC3)c([N+](=O)[O-])c2)c(OC)c1	LASV entry inh inconclusive, FMDV antiviral inconclusive, VACV mCherry inh 11µM, Vaccinia Venus inconclusive
CCOc1ccc(C2=Nn3c(nnc3-c3ccc(OC)cc3)SC2)cc1	HCV inh inconclusive, LASV entry inh inconclusive, Marburg entry inh 5.2µM, FMDV antiviral inconclusive (no result: VACV mCherry inh, Vaccinia Venus)
CC1CCc2[nH]c3ccc(C(=O)N(C)CC(=O)Nc4ccccc4Br)cc3c2C1 (configuration not stated)	LASV entry inh inconclusive, Marburg entry inh inconclusive, FMDV antiviral inconclusive, VACV mCherry inh inconclusive
Cc1ccc2nc(N=C(N)N)nc(C)c2c1	HCV inh 7.1µM, Marburg entry inh inconclusive, FMDV antiviral inconclusive
Cc1ccccc1NC(=O)/C=C/c1cccs1	Marburg entry inh inconclusive
COc1ccc(CCNC(=O)N2c3ccccc3Sc3ccccc32)cc1	HCV inh 10µM, LASV entry inh inconclusive, Marburg entry inh inconclusive, FMDV antiviral 18µM, VACV mCherry inh inconclusive, Vaccinia Venus inconclusive
CCSc1nnc(NC(=O)C(CC)(C(F)(F)F)C(F)(F)F)s1	LASV entry inh 13µM, Marburg entry inh inconclusive, FMDV antiviral inconclusive, Vaccinia Venus inconclusive (no result: VACV mCherry inh)
COc1ccc(Cl)cc1NC(=O)CN1CCC(n2nnc3cc(C)ccc32)CC1	HCV inh 5µM, LASV entry inh inconclusive, Marburg entry inh inconclusive, FMDV antiviral inconclusive
CCn1c(-c2ccccc2F)nc2cc(NC(C)=O)cc(C(=O)N3CCCCC3c3nccn3C)c21 (configuration not stated)	none (no result: HCV inh, LASV entry inh, Marburg entry inh)
CCCCCCCCNC(=S)NCCN1CCCCC1	HCV inh inconclusive, LASV entry inh inconclusive, Marburg entry inh 15µM, FMDV antiviral inconclusive (no result: VACV mCherry inh, Vaccinia Venus)
Cc1ccc(C2CC(=O)c3cnc(N4CCc5ccccc5C4)nc3C2)cc1 (configuration not stated)	LASV entry inh 3.7µM (no result: VACV mCherry inh, Vaccinia Venus)
C[C@@H](N)CCCP(=O)(O)O	none (no result: HCV inh, LASV entry inh, Marburg entry inh)
COc1cc2c(cc1OC)C(c1cc(OC)c(O)c(OC)c1)CC(=O)N2 (configuration not stated)	none (no result: HCV inh)
CCN(CC)S(=O)(=O)c1ccc(/C=C/C(=O)Nc2cccc(F)c2)cc1	HCV inh 13µM, LASV entry inh inconclusive, FMDV antiviral inconclusive
COc1ccc([C@@H]2NC3=C(CCC3)[C@@]3(C#N)C(OC)(OC)N=C(N)[C@]23C#N)cc1	none (no result: HCV inh, LASV entry inh, FMDV antiviral, VACV mCherry inh, Vaccinia Venus)
Cc1cccc2nc(-c3cccnc3)c(Nc3ccccc3)n12	LASV entry inh inconclusive, Marburg entry inh inconclusive, FMDV antiviral 32µM, VACV mCherry inh inconclusive
